Assay results published in PubChem BioAssay (NCI).
This is part of a sample that, as a whole, favours compounds with a hit. Of some 83,000 tested, about 20% had one in any assay.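 Results are percent growth after 48 hours of single-concentration exposure. 100 means growth as in untreated cells, lower positive values show inhibition; negative values down to -100 show cell death.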 A number with no mark means an inactive call. Active and inactive are the calls of the source. How the source made its calls: active means growth percent below 10; inactive means the rest.

Test system: MOLT-4 leukemia
Assay: NCI-60 one-dose screen, 48 h (100 = growth as untreated, 0 = no growth, -100 = all killed)
Details: 10 µM unless noted

Structure (SMILES) | growth
Nc1nc2ccc(CNc3ccc(C(=O)NC(CC(=O)O)C(=O)O)cc3)cc2c(=O)[nH]1 (stereo not drawn) | 30.4%
Cc1cn(C2CC(F)C(CO)O2)c(=O)[nH]c1=O (stereo not drawn) | 57%
CN(C)C(=O)Nc1nc2cc(Cl)c(Cl)cc2[nH]1 | 8.26% (active)
Cc1cccc(NC(=O)CCc2ccc(N3C(N)=NC(N)=NC3(C)C)cc2)c1 | 50.5%
COc1cc(/C=C/C(=O)c2c(C)[n+]([O-])c3ccccc3[n+]2[O-])ccc1O | 126%
CCC1CN2C(=N1)c1ccccc1-c1cc(Cl)ccc12 (stereo not drawn) | -24.8% (active)
CC(C(C(=O)N1CCCCC1)N1CCCCC1)N1CCCCC1 (stereo not drawn) | 79.8%
NC(CSC(c1ccccc1)(c1ccccc1)c1ccc(F)cc1)C(=O)O (stereo not drawn) | 9.44% (active)
CS(=O)(=O)OCC(COS(C)(=O)=O)C(c1ccccc1)c1ccccc1 | 75.7%
S=c1ssnc1-c1ccccn1 | 0.997% (active)
O=C(Cn1c2ccccc2c2ccncc21)N/N=C/c1cc(O)c(O)c(O)c1 | 88.4%
CN(C)c1ccc(/C=N/N=C(N)N)cc1 | 83.2%
Cc1cc2c(cc1C)N(C(=O)CCl)CCN2C(=O)CCl | 1.2% (active)
O=C(O)c1cc2ccccc2cc1Nc1ccccc1 | 91.1%
O=C(Nc1ccccc1Cl)c1c[nH]c(=O)c(-c2ccc(N3CCCOC4(CC4)C3)cc2)c1 | 48.1%
Clc1ccc2c(c1)nnn1c3ncccc3c(Br)c21 | 115%
Cc1nssc1=S | 99.8%
FC(F)(F)c1cn(CC2CNC2)c2ncnc(Cl)c12 | 89.9%
CN1CCN(Cn2nc(-c3cc(Cl)cc(Cl)c3Cl)n(/N=C/c3ccc(Cl)cc3)c2=S)CC1 | 59%
NC(N)=N/N=C/c1ccc([N+](=O)[O-])cc1 | 97.5%
CC1=C2C(=C[C@@](C)(CO)[C@@H]2OC(=O)N(C)CCN(C)C(=O)OC(C)(C)C)C(=O)[C@](C)(O)C12CC2 | 89.7%
Nc1nc(=S)ss1 | 90.4%
COC(=O)c1oc2c(C(C)=O)c(OCCN3CCCCC3)ccc2c1C | 108%
Cc1cc[n+](CCCC[n+]2ccc(C)cc2)cc1 | 91.1%

Test system: SR leukemia
Assay: as above
Details: 10 µM unless noted

Structure (SMILES) | growth
CCOc1ccc(NC(=O)Nc2cc(C(C)C)ccc2C)cc1 | 36.6%
NS(=O)(=O)c1ccc(-n2nc(-c3ccc(Cl)cc3)ccc2=O)cc1 | 64.4%
COC(OC)C1(c2ccccc2)NC(=O)NC1=O (stereo not drawn) | 74.8%
O=C(C[n+]1ccccc1Cl)c1ccc2c(c1)CCCC2 | 59.8%
CN1CCN(CC(O)COc2c(Br)c(Br)c(Br)c3c2OC(C)(C)C3)CC1 (stereo not drawn) | -26.4% (active)
CC(=O)N[C@@H](CNC(=O)c1cc(NC(=O)c2cc(NC(=O)c3cc(NC(=O)c4nccn4C)cn3C)cn2C)cn1C)CC(=O)Nc1cn(C)c(C(=O)Nc2cc(C(=O)Nc3cc(C(=O)Nc4cc(C(=O)NCCCN(C)CCCNC(=O)c5cccc(C(=O)O)c5)n(C)c4)n(C)c3)n(C)c2)n1 | 77.2%
CC(C(C(=O)N1CCCCC1)N1CCCCC1)N1CCCCC1 (stereo not drawn) | 71.3%
CS(=O)(=O)OCC(COS(C)(=O)=O)C(c1ccccc1)c1ccccc1 | 74.7%
S=c1ssnc1-c1ccccn1 | -25.5% (active)
CN(C)c1ccc(/C=N/N=C(N)N)cc1 | 54.8%
Cc1cc2c(cc1C)N(C(=O)CCl)CCN2C(=O)CCl | -13.6% (active)
O=C(O)c1cc2ccccc2cc1Nc1ccccc1 | 97.8%
Cc1nssc1=S | 97.6%
CN1CCN(Cn2nc(-c3cc(Cl)cc(Cl)c3Cl)n(/N=C/c3ccc(Cl)cc3)c2=S)CC1 | 38.7%
NC(N)=N/N=C/c1ccc([N+](=O)[O-])cc1 | 110%
Nc1nc(=S)ss1 | 80.6%
Cc1cc[n+](CCCC[n+]2ccc(C)cc2)cc1 | 97.3%

Test system: RPMI-8226 leukemia
Assay: as above
Details: 10 µM unless noted

Structure (SMILES) | growth
CCOc1ccc(NC(=O)Nc2cc(C(C)C)ccc2C)cc1 | 43.4%
NS(=O)(=O)c1ccc(-n2nc(-c3ccc(Cl)cc3)ccc2=O)cc1 | 99%
CC1=C[S+](c2ccccc2)c2cccc3cc4ccccc4c1c23 (stereo not drawn) | -32.5% (active)
O=C(Nc1ccccc1F)Nc1ccccc1Cl | 78.8%
O=C(C[n+]1ccccc1Cl)c1ccc2c(c1)CCCC2 | 90.3%
COc1cc(-c2nc3sc(C)cn3c2/C=C2\C(=O)Nc3ccccc32)c(Br)c(OC)c1OC | 28.6%
CC1(C)N=C(N)N=C(N)N1c1cccc(CCCCc2ccccc2)c1 | -50% (active)
COc1ccc(/C=C2\CS(=O)(=O)C/C(=C\c3ccc(OC)cc3)C2=O)cc1 | -41.2% (active)
CN1CCN(CC(O)COc2c(Br)c(Br)c(Br)c3c2OC(C)(C)C3)CC1 (stereo not drawn) | -11.3% (active)
CC1(C)N=C(N)N=C(N)N1c1ccc(OCC(=O)Nc2ccccc2)c(Cl)c1 | 34.5%
COc1ccc2c(c1)nnc1c3cccnc3[nH]c21 | -41.9% (active)
CC(=O)N[C@@H](CNC(=O)c1cc(NC(=O)c2cc(NC(=O)c3cc(NC(=O)c4nccn4C)cn3C)cn2C)cn1C)CC(=O)Nc1cn(C)c(C(=O)Nc2cc(C(=O)Nc3cc(C(=O)Nc4cc(C(=O)NCCCN(C)CCCNC(=O)c5cccc(C(=O)O)c5)n(C)c4)n(C)c3)n(C)c2)n1 | 105%
Nc1ccc(S(=O)(=O)Nc2cc(I)cc(I)c2)cc1 | 97.5%
Nc1nc2ccc(CNc3ccc(C(=O)NC(CC(=O)O)C(=O)O)cc3)cc2c(=O)[nH]1 (stereo not drawn) | 44.3%
Cc1cn(C2CC(F)C(CO)O2)c(=O)[nH]c1=O (stereo not drawn) | 82.5%
CN(C)C(=O)Nc1nc2cc(Cl)c(Cl)cc2[nH]1 | -15.7% (active)

Structure (SMILES) | growth
Cc1cccc(NC(=O)CCc2ccc(N3C(N)=NC(N)=NC3(C)C)cc2)c1 | 32%
COc1cc(/C=C/C(=O)c2c(C)[n+]([O-])c3ccccc3[n+]2[O-])ccc1O | 104%
CCC1CN2C(=N1)c1ccccc1-c1cc(Cl)ccc12 (stereo not drawn) | -9.43% (active)
NC(CSC(c1ccccc1)(c1ccccc1)c1ccc(F)cc1)C(=O)O (stereo not drawn) | -25.9% (active)
S=c1ssnc1-c1ccccn1 | 10.2%
O=C(Cn1c2ccccc2c2ccncc21)N/N=C/c1cc(O)c(O)c(O)c1 | 100%
Cc1cc2c(cc1C)N(C(=O)CCl)CCN2C(=O)CCl | -41.9% (active)
O=C(O)c1cc2ccccc2cc1Nc1ccccc1 | 78.4%
O=C(Nc1ccccc1Cl)c1c[nH]c(=O)c(-c2ccc(N3CCCOC4(CC4)C3)cc2)c1 | 21.2%
Clc1ccc2c(c1)nnn1c3ncccc3c(Br)c21 | 83.2%
Cc1nssc1=S | 97%
FC(F)(F)c1cn(CC2CNC2)c2ncnc(Cl)c12 | 105%
CN1CCN(Cn2nc(-c3cc(Cl)cc(Cl)c3Cl)n(/N=C/c3ccc(Cl)cc3)c2=S)CC1 | 96.3%
CC1=C2C(=C[C@@](C)(CO)[C@@H]2OC(=O)N(C)CCN(C)C(=O)OC(C)(C)C)C(=O)[C@](C)(O)C12CC2 | 48%
COC(=O)c1oc2c(C(C)=O)c(OCCN3CCCCC3)ccc2c1C | 97.6%
Cc1cc[n+](CCCC[n+]2ccc(C)cc2)cc1 | 94.2%
